An excerpt weighted towards active compounds, which were near 1.3% of everything screened.
GALR2 blocker: GALR2 antagonists in receptor-expressing cells, primary screen. Galanin receptor type 2 (Homo sapiens), O43603. antagonist mode. inhibition, % at 4 µM. 140,000 compounds, 0.39% hits; in the data active = inhibition above about 27%;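 also: cells stimulated with galanin 1-16 at roughly its EC80; 0% = agonist challenge control and 100% = basal control without agonist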
Target sequence (O43603 whole entry, looked up): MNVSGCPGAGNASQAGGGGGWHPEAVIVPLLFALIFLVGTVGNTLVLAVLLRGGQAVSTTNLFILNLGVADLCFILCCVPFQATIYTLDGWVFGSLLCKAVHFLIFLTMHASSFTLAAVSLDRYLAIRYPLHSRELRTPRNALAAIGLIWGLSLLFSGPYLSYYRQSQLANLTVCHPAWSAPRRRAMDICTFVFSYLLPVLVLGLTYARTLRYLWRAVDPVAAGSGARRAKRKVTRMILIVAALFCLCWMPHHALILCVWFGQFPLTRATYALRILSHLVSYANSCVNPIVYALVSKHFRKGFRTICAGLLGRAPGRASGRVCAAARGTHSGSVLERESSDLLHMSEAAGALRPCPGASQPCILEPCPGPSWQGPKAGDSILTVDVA
S1P2 agonist: S1P2 receptor agonists, primary screen, cell-based | S1P2-expressing cell line, agonist reporter read-out | AID 729, 2007 | activation, % at 4.5 µM | 97,000 compounds, 0.46% hits | Sphingosine 1-phosphate receptor 2 (Homo sapiens), O95136; in the data active = activation above about 16%;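 also: 0% = vehicle low control and 100% = maximal reference agonist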
S1P2 blocker: human S1P2 receptor antagonists, primary screen, cell-based; Sphingosine 1-phosphate receptor 2 (Homo sapiens), O95136; cell-based S1P2 antagonist assay, inhibition at 5 uM; inhibition, % at 5 µM; 97,000 compounds, 0.21% hits; AID 736, 2007; in the data active = inhibition above about 45%;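 also: CRE beta-lactamase reporter cells expressing human S1P2 stimulated with S1P; 0% = agonist at EC80 alone and 100% = agonist plus reference antagonist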
Phagocyt inh: inhibitors of macrophage phagocytosis, primary screen, imaging, J774A.1 cells, IgG beads. J774A.1 macrophage IgG-bead phagocytosis. inhibition, % at 5 µM. 110,000 compounds, 0.07% hits. AID 1029, 2008;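 active = inhibition above the mean of the plate negative controls plus 5 SD, cut at about 13% in these data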;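 also: phagocytic index as fraction of beads internalized from green versus red external bead signal; plate controls were DMSO negative control for no effect and cytochalasin-D positive control for full effect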
GALR2 agonist: GALR2 receptor agonists, primary screen, cell-based | activation, % (no concentration beside the values) | 140,000 compounds, 0.48% hits | GALR2-expressing cells, agonist activation read-out | Galanin receptor type 2 (Homo sapiens), O43603 | AID 803, 2007; in the data active = activation above about 5%, passing the limit was not always enough;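 also: 0% = vehicle buffer wells and 100% = reference agonist at full effect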
GALR2 ag confirm: GALR2 agonists, retest of hits, confirmation, cell-based. 460 compounds, 10% hits. AID 864, 2007. activation, % at 5.6 µM. GALR2-expressing cells, agonist activation. shares compounds with GALR2 agonist; in the data active = activation above about 8.4%;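 also: 0% = buffer-only vehicle wells and 100% = full reference agonist response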
BLA act counter: activators of NFAT-driven beta-lactamase reporter, confirmation, counter-screen for GALR2 agonist project, CHO NFAT-bla cells, FRET readout; beta-lactamase FRET activation; 460 compounds, 10% hits; activation, % at 5.6 µM; AID 865, 2007; shares compounds with GALR2 agonist;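 active = activation above the screen-wide mean activation plus 3 SD, cut at about 8% in these data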;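 also: 0% = DMSO with PBS wells and 100% = thapsigargin positive control wells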
Starred values were filed as active, the others as inactive; · = not tested or not shown.

SMILES	GALR2 blocker	S1P2 agonist	S1P2 blocker	Phagocyt inh	GALR2 agonist	GALR2 ag confirm	BLA act counter
COc1ccc2c(c1)O/C(=C\c1sccc1C)C2=O	12.4	·	·	-4.0	-0.8	·	·
COc1ccc(/C=N/NC(=O)c2ccc(O)cc2O)cc1CSc1ccccn1	-8.9	·	·	9.6	-0.7	·	·
COc1ccc2ccccc2c1/C=N/NC(=O)c1sc(N)c(C#N)c1C	-4.5	·	·	-6.4	11.6*	7.7	6.6
CCOC(=O)c1c(C#N)c(SCC(=O)Nc2ccc(OC)cc2)nc2c1CN(CC)CC2	-1.3	-2.5	4.0	-0.4	67.2*	0.5	-0.6
COc1ccc(NC(=O)CSc2nc(N)c(C#N)cc2C#N)cc1	-4.4	-0.9	-0.8	-0.7	0.1	·	·
Cc1ccc2nc3c(cc(C(=O)NCC4CCCO4)n3C)c(=O)n2c1 (stereo not given)	-8.4	-0.8	6.5	·	-0.5	·	·
CCOc1ccccc1N=c1oc2cc(O)ccc2cc1C(=O)NCC1CCCO1 (stereo not given)	-25.1	17.7*	-48.1	0.5	65.6*	1.9	6.8
CCOc1ccc(CC(=O)N2N=C(C)CC2(O)C(F)(F)F)cc1 (stereo not given)	-10.4	·	·	1.4	-0.2	·	·
CCOc1ccc(S(=O)(=O)Nc2ccccc2C(=O)NCC2CCCO2)cc1 (stereo not given)	3.7	-6.4	16.9	-0.3	-3.2	·	·
N#Cc1c(NC(=O)c2ccccc2Cl)n(Cc2ccccc2)c2nc3ccccc3nc12	10.4	·	·	-4.1	8.2*	3.6	6.9
Cc1cc(C)c(-c2c(O)c3cnn(-c4ccccc4)c3[nH]c2=O)c(C)c1	9.2	·	·	-5.7	34.2*	-1.0	-4.1
N#C/C(=C\c1c(N2CCCCC2)nc2ccccn2c1=O)C(=O)NC1CCS(=O)(=O)C1 (stereo not given)	-5.5	·	·	·	12.6*	-0.3	-0.1
CCCn1nc(NC(=O)c2cccs2)c2cc3cc(OC)ccc3nc21	-12.3	5.1	-16.0	3.1	9.5	0.6	2.2
NC(=O)C1CC(=O)N(c2ccc(OCC(=O)Nc3cccc(C(F)(F)F)c3)cc2)C1 (stereo not given)	-9.3	-1.8	-26.4	0.0	8.3	-0.9	-0.8
O=C(Nc1cccc(C(F)(F)F)c1)c1cc(-c2ccc(F)cc2)on1	1.2	-6.7	5.9	1.4	8.6	0.4	-1.7
COc1ccc(-c2nc(C(F)(F)F)c(OC)o2)cc1OC	-3.0	·	·	-7.2	0.3	·	·
CN(NC(=O)C(C)(C)C)c1nc(-c2ccccc2)nnc1C(F)(F)F	1.6	-5.9	-10.9	·	9.8	-0.7	-2.7
CC(=O)c1cccc(NC(=O)c2ccc(Br)o2)c1	13.2	·	·	-0.1	-1.2	·	·
O=C(CC12CC3CC(CC(C3)C1)C2)Nc1cccc2ncccc12	-7.7	-2.7	-6.6	-0.4	23.2*	-0.5	-1.1
O=C(CSc1ccc2nnc(-c3cccc(F)c3)n2n1)N1CCCc2ccccc21	2.5	·	·	-0.6	9.1*	9.7*	7.8
O=C(NC1CC1)c1ccc2c(c1)C1C3CCC(C3)C1C(c1ccccc1)N2 (stereo not given)	-3.2	·	·	-2.0	-1.6	·	·
CCOC(=O)N1CCN(C(=O)C2CCN(S(=O)(=O)c3c(C)cc(C)cc3C)CC2)CC1	-0.5	-2.4	6.0	1.8	18.4*	-1.1	-2.5
Cc1ccc2cc(CN(Cc3ccc(F)cc3)Cc3nnnn3C3CCCC3)c(=O)[nH]c2c1	-9.3	-9.4	19.9	-3.5	-0.5	·	·
CC(=O)CCn1c(=O)n(CCC(C)=O)c(=O)n(CCC(C)=O)c1=O	-0.4	-14.2	5.0	·	36.4*	-1.2	-2.7
O=S(=O)(c1cccc2ccccc12)n1nnc2ccccc21	-13.9	-3.7	-14.1	·	93.9*	-0.9	-2.3
SMILES	GALR2 blocker	S1P2 agonist	S1P2 blocker	Phagocyt inh	GALR2 agonist	GALR2 ag confirm	BLA act counter
CCOC(=O)c1cnn(-c2nc(-c3cccc(F)c3)cs2)c1C(F)(F)F	17.6	-2.3	-9.5	·	-5.0	·	·
CC1CN(CC(=O)c2c(N)n(Cc3ccccc3)c(=O)n(C)c2=O)CC(C)O1 (stereo not given)	-3.4	-6.7	0.6	-2.1	44.1*	-0.4	-2.1
O=C(CC1NC(=O)NC1=O)Nc1ccc(Cl)cc1 (stereo not given)	-6.3	-4.3	3.2	1.7	-0.6	·	·
COc1ccccc1-c1cc(C(F)(F)F)nc(S(=O)(=O)CCCC(=O)N2CCOCC2)n1	3.9	-3.2	-49.4	-0.2	10.6	0.9	7.1
CC(=O)Nc1ccc2[nH]c(C)c(CC=C(Cl)Cl)c(=O)c2c1	7.0	-1.6	-16.7	-1.3	14.2*	-1.4	-3.5
CCCCCCCCNC(=O)/C(C#N)=C/c1ccc(SC)cc1	5.3	·	·	-5.1	-1.4	·	·
C=CCOc1ccc(C2/C(=C(\O)c3ccc(F)cc3)C(=O)C(=O)N2CCCN(C)C)cc1 (stereo not given)	6.6	-10.3	5.6	-0.8	8.3*	-0.5	0.2
COc1ccccc1NC(=S)Nc1ccccn1	7.0	·	·	-10.6	44.2*	-0.8	-2.2
COCCNC(=O)CCc1c(C)nc2c(-c3ccc(F)cc3)c(C)nn2c1C	-11.1	-2.6	4.0	-0.8	42.4*	0.1	-0.6
CCOc1cc(C(=S)N2CCOCC2)ccc1OS(=O)(=O)c1ccccc1[N+](=O)[O-]	8.4	·	·	-3.5	1.3	·	·
CCOc1ccc(Nc2nc(Cc3nnc(SCC(=O)c4ccc(C)c(C)c4)o3)cs2)cc1	5.1	-3.5	4.7	-1.2	19.3*	-1.0	-0.2
O=C(COC(=O)c1cc(-c2cccc3ccccc23)nc2ccccc12)NC1CCS(=O)(=O)C1 (stereo not given)	7.4	·	·	2.3	0.2	·	·
Cc1cc(C)c(NC(=O)CCCC(=O)O)c(Cl)c1	-2.3	-1.8	9.2	·	13.3*	-0.6	-2.1
CC1=NNC(=O)C(CC(=O)Nc2ccc(Cl)c(Cl)c2)C1 (stereo not given)	1.8	·	·	-4.8	0.1	·	·
Cc1nc(NCc2ccco2)c2c(C)c(C)sc2n1	6.0	0.3	2.4	-0.7	-2.5	·	·
COc1ccc(N(CC(=O)NCc2cccs2)S(=O)(=O)c2c(C)nn(C)c2C)cc1	-3.8	-2.1	-16.4	0.4	17.2*	-0.5	-1.3
COc1ccc(CCN2CCC(Nc3nc4ccccc4n3Cc3ccc(F)cc3)CC2)cc1	1.9	·	·	·	24.9*	17.9*	3.0
COc1ccc(-c2nc(-c3ccncc3)no2)cc1OC	-6.4	·	·	-0.5	-0.6	·	·
CCCCC(=O)Nc1cccc(NC(=O)c2ccc(Br)o2)c1	5.6	-1.9	11.2	9.6	9.0	-0.6	-1.8
COc1cc(/C=C/C(=O)Nc2nc3ccc(S(=O)(=O)N(C)C)cc3s2)cc(OC)c1OC	11.4	·	·	-4.7	2.0	·	·
